ELG1 genotox: induces genotoxicity in HEK293T cells with luciferase-tagged ELG1; Potency, µM (titrated, usually from 46 µM), without a hit: top-dose activity change, positive = activation, most hits filed as activators; HEK293T ELG1-luciferase reporter, luminescence, 16 h; 330,000 compounds, 1.3% hits; further: % of control where 0% means no effect; nearly all actives have a fitted effect of over 60% in size
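Luminescence read-out: rising ELG1-luciferase signal, reflecting elevated ELG1 protein under genetic stress, flags genotoxic compounds. Cells were treated for 16 hr at 37 °C before ONE-Glo detection.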
FLuc modulator: inhibits or activates purified firefly luciferase, miR-21 counter-screen | purified FLuc, Km substrates, luminescence inhibition | Potency, µM (top dose mostly 57.5 µM), inactives show at the highest dose activity change, negative = inhibition, actives largely listed as inhibitors | 360,000 compounds, 6.9% hits;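 further: plate controls were vehicle for no effect and reference inhibitor for full effect; nearly all actives have a fitted effect of over 55% in size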
Target sequence (P08659 whole entry, looked up): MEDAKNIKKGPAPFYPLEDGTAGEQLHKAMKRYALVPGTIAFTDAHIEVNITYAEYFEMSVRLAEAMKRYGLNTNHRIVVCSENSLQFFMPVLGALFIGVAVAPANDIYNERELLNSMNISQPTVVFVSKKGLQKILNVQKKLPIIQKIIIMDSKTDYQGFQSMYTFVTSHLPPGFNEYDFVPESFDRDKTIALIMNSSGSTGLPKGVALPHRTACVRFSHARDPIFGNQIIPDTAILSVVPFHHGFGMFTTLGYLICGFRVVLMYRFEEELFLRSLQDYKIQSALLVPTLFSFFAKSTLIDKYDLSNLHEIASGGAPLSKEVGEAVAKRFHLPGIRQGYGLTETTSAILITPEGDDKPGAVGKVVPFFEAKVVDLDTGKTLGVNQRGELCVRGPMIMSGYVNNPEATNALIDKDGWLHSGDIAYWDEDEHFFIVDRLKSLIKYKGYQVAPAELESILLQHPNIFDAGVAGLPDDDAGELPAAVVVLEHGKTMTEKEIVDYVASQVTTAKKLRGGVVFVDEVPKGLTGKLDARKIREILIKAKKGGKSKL
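Biochemical qHTS of compounds, final roughly 60 µM downward over six points, against 10 nM purified firefly luciferase using Km concentrations of substrates (10 uM D-luciferin, 10 uM ATP) in Tris acetate pH 7.5 buffer; luminescence output.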
SMN2 splice up: enhancers of SMN2 splice variant expression; 210,000 compounds, 2.8% hits; AID 1458; Potency, µM (series often up to 46.1 µM), for the others: at the highest dose activity change, positive = activation, actives largely listed as activators; HEK293 SMN2-luciferase splicing reporter, luminescence, 30-36 h; further: % of control where 0% means no effect; nearly all actives have a fitted effect of over 55% in size
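HEK293 cells carry an SMN2 […]–luciferase reporter in which exon 7 inclusion puts luciferase in frame. Cells were plated 10-12 h before compound addition, then incubated 30-36 h at 37C. ONE-Glo luminescence was read; sodium butyrate at 4.5 mM final served as control.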
Rab9 prom act: Rab9 promoter activation. Huh7 Rab9 promoter-luciferase reporter, luminescence, 24 h. Potency, µM (top dose mostly 9.22 µM), for inactives: at the highest dose activation, negative = inhibition, most hits filed as activators. 320,000 compounds, 2.8% hits. AID 485297; further: % of control where 0% means no effect; nearly all actives have a fitted effect of over 60% in size
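Cell-based reporter: Huh7 stable for Rab9 promoter-driven luciferase, plated in reduced-serum medium with 10% FBS at 1500 cells/well, compound-treated 24 h at 37 °C, luminescence read after 10 min reagent.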
NPC1 promoter act: activators of NPC1 promoter; 320,000 compounds, 2.4% hits; Huh7 NPC1 promoter luciferase reporter, 24 h; Potency, µM (series often up to 9.22 µM), for inactives: at the highest dose activation, most hits filed as activators; further: % of control where 0% means no effect; nearly all actives have a fitted effect of over 60% in size
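Readout is luciferase luminescence, reflecting NPC1 promoter activation in stably transfected Huh7 cells after 24 h compound exposure at 37 °C in reduced-serum medium with 10% FBS.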
KinaseGlo FLuc: counter-screen: inhibitors of Kinase-Glo firefly luciferase; Kinase-Glo luciferase, ATP luminescence, 8 min; Potency, µM (doses to about 38.3 µM), for the others: top-dose activity change, negative = inhibition, most hits filed as inhibitors; 200,000 compounds, 0.28% hits; further: on the % scale 0 is the no-effect control and ±100 the full control effect; nearly all actives have a fitted effect of over 60% in size
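Recombinant Kinase-Glo luciferase, 10 uM ATP (linear range), luciferin; imidazole pH 7.2 / KCl / MgCl2 / Tween / BSA buffer; 8 min RT; luminescence.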
Starred values were filed as active, the others as inactive; ? = inconclusive; · = no result shown. Compounds with a hit are over-represented: about 7.5% of the library has one in this group of screens. The call rests on the fitted dose curve; in most records, active means well fitted curve in the direction sought with a large enough effect; inconclusive means small, poorly fitted or top-dose-only effect, or another doubt; inactive means no such curve, though single readings can be large; an effect the other way counts as inactive or inconclusive. Potency means the concentration at half of the fitted maximal effect.

SMILES | ELG1 genotox | FLuc modulator | SMN2 splice up | Rab9 prom act | NPC1 promoter act | KinaseGlo FLuc
CCOc1cc(C2c3c(-c4cc(C)ccc4O)n[nH]c3C(=O)N2CCCOC(C)C)ccc1O (stereo unspecified) | · | -11% | 0% | · | · | ·
CN(C)C(=O)CSc1nnc(C23CC4CC(CC(C4)C2)C3)o1 | 9.2µM* | ? | ? | 3.2µM* | ? | 0%
COc1cccc([C@@H]2Oc3ccc(OC)cc3C(=O)[C@H]2OC(=O)Nc2ccc(OC(F)F)cc2)c1 | · | · | -3% | · | · | 2%
O=C1OC(c2ccc(F)cc2)=C/C1=C\c1ccc(O)cc1 | 1% | 11µM* | · | 14% | 8% | ·
Cc1nc(-c2cccc(N)c2)cs1 | 19% | -15% | 7% | -1% | 11% | 4%
COC(=O)N/N=C\c1ccc(OC/C=C/c2ccccc2)cc1 | 8% | ? | · | 0% | 7% | ·
Cc1ccc(C(=O)COC(=O)c2cc(=O)[nH]c3ccccc23)cc1C | 21µM* | 1.1µM* | 21% | ? | 2% | 2%
O=C(Nc1cccnc1)Nc1ccc(Br)cc1Cl | 3% | -21% | -9% | 4% | 8% | -1%
Cc1c(C(=O)Nc2nccs2)oc2ccc(Br)cc12 | 9.2µM* | · | · | · | · | ·
CCCN(CCC)Cc1c(C(=O)N/N=C/C(C)=C\c2ccccc2)nnn1-c1nonc1N | -23% | -15% | · | 0% | -6% | ·
O=C(Nc1ccc(OCc2ccccc2)cc1)c1cccs1 | ? | 17µM* | · | 4.5µM* | 2.8µM* | ·
Cc1cccc2c1-c1sc(C(=O)N3CCCCC3)cc1CO2 | ? | 13µM* | · | 4µM* | 3.5µM* | ·
CCCCOC(=O)c1ccc(NC(=O)c2ccccc2OC)cc1 | 0% | ? | -44% | 1% | -3% | -7%
CCCN(CCC)C(=O)Cn1c(=O)n(-c2ccccc2)c(=O)c2c3c(sc21)CCCC3 | · | -3% | -1% | · | · | ·
CCOC(=O)c1c(NC(=O)c2cccs2)sc(CC)c1-c1cccs1 | -1% | 1% | -19% | 3% | -3% | 0%
O=C(Nc1nnc(SCC(=O)N2CCCc3ccccc32)s1)c1ccc2ccccc2c1 | ? | 1.2µM* | 11µM* | 2.8µM* | ? | 0%
Cn1c2ccccc2c2cc(/C=N/NC(=O)c3cc(O)cc(O)c3)ccc21 | 6% | 24µM* | · | ? | 2% | ·
COc1cccc(-c2nnc(NC(=O)C3CCCCC3)o2)c1 | ? | 1% | 11% | -3% | 1% | -3%
Nc1ccccc1Nc1cc(-c2ccccc2)[nH]n1 | 8% | 11µM* | ? | -16% | -28% | -6%
COc1cccc(NS(=O)(=O)c2ccc(C)c(C(=O)N3CCCCC3)c2)c1 | -5% | -1% | · | 3% | 1% | ·
COc1ccccc1CC(=O)Nc1cccc2c1CCCC2 | 3% | -2% | 4.5µM* | -4% | -7% | -5%
Cc1cc(C(=O)Cn2nc(C(=O)O)c3ccccc3c2=O)c(C)n1-c1ccc(F)cc1 | ? | 2.7µM* | ? | 20% | 21% | 0%
O=C(c1ccc2c(c1)N(Cc1ccc(Cl)cc1)C(=O)c1ccccc1S2(=O)=O)N1CCCC1 | · | -5% | -9% | · | · | ·
Cc1cc(-c2ccccc2)nc(N/N=C/c2ccccc2)n1 | 17% | 6.7µM* | · | ? | ? | ·
OCc1cc(Br)ccc1OCc1nc2ccccc2s1 | ? | 5.4µM* | · | 2.8µM* | 3.2µM* | ·
O=C(Nc1cnc2sccn2c1=O)c1ccc(Cl)cc1Cl | 2.6µM* | 2.1µM* | 8.9µM* | 1µM* | 0.45µM* | -16%
O=C(CSc1nnc(Nc2ccccc2)s1)NC1CC1 | 5% | ? | · | 0% | 0% | ·
Cc1ccc(C(=O)Nc2nc(-c3ccccn3)cs2)s1 | 15µM* | 6.7µM* | · | -2% | 28% | ·
